# Results as given in PubChem BioAssay.
# Calls of active or inactive are those of the source. Unless noted, no rule for the calls is given here.
# Experiments:
# [1] = A549 cell viability effects, profiling panel, calcein-AM fluorescence, 48 h, basal (AID 1162); conditions: higher = more signal; also: test concentration not given here
# [2] = adipocyte viability effects, profiling panel, cell-based, 3T3-L1 adipocytes, calcein-AM fluorescence, 48 h, basal (AID 1163); conditions: 3T3-L1 adipocytes viability, higher = more signal; also: test concentration not given here
# [3] = HepG2 cell viability effects, profiling panel, calcein-AM fluorescence, 48 h, basal (AID 1164); conditions: higher = more signal; also: test concentration not given here
# [4] = MM1S cell viability effects, profiling panel, calcein-AM fluorescence, 48 h, basal (AID 1165); conditions: higher = more signal;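 also: viability of MM1S multiple myeloma cells under basal unstimulated conditions; test concentration not given here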
# [5] = basal RPMI8226 viability, no added stimulus, profiling panel, cell-based, calcein-AM fluorescence, 48 h, PK04 Diversity Set (AID 1166); conditions: RPMI8226 myeloma viability, higher = more signal;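 also: cells grown under basal conditions without added stimulus; test concentration not given here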
# [6] = basal HepG2 mitochondrial membrane potential changes, profiling panel, cell-based, JC-1 fluorescence, 24 h, 100 nL compound (AID 1167); conditions: higher = more signal; also: test concentration not given here
# [7] = basal 3T3-L1 adipocyte mitochondrial potential changes, profiling panel, cell-based, JC-1 fluorescence, 3T3-L1 adipocytes, 24 h, 100 nL compound (AID 1168); conditions: JC-1 mitochondrial fluorescence, higher = more signal, called active from +8 up or from −8 down; also: test concentration not given here
# [8] = basal RPMI8226 mitochondrial membrane potential changes, profiling panel, cell-based, JC-1 fluorescence, 24 h, 100 nL compound (AID 1169); conditions: RPMI8226 myeloma, JC-1 mitochondrial potential fluorescence, higher = more signal; also: test concentration not given here
# [9] = basal MM1S mitochondrial membrane potential changes, profiling panel, cell-based, JC-1 fluorescence, 24 h, 100 nL compound (AID 1170); conditions: higher = more signal; also: test concentration not given here
# [10] = A549 lung cancer cell viability effects, profiling panel, resazurin fluorescence, 24 h, PK04 Diversity Set (AID 1171); conditions: higher = more signal, called active from +8 up or from −8 down; also: test concentration not given here
# [11] = HepG2 liver cancer cell viability effects, profiling panel, resazurin fluorescence, 24 h, PK04 Diversity Set (AID 1172); conditions: higher = more signal; also: test concentration not given here
# [12] = basal S. cerevisiae growth modulation, no modifier, primary screen, OD600, strain BY4716, 24 h, basal condition (AID 1173); conditions: OD600, 24 h, higher = more signal, called active from +8 up or from −8 down
# [13] = MM1S myeloma cell viability, profiling panel, resazurin fluorescence, basal, 24 h, PK04 Diversity Set (AID 1174); conditions: higher = more signal, called active from +8 up or from −8 down;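 also: MM1S multiple myeloma cell line; test concentration not given here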
# [14] = target: Dihydroorotate dehydrogenase (quinone), mitochondrial (Plasmodium falciparum (isolate 3D7)) (UniProt Q08210); experiment: PfDHODH enzyme inhibitors, primary screen, biochemical, C-terminal His tag, absorbance 600 nm (AID 1175); conditions: DCIP absorbance 600 nm, higher = more signal, called active from +8 up or from −8 down;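 also: recombinant parasite enzyme with a five histidine tag at its C terminus; test concentration not given here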
# Dihydroorotate dehydrogenase (quinone), mitochondrial (Plasmodium falciparum (isolate 3D7)), sequence (Q08210 whole entry, looked up): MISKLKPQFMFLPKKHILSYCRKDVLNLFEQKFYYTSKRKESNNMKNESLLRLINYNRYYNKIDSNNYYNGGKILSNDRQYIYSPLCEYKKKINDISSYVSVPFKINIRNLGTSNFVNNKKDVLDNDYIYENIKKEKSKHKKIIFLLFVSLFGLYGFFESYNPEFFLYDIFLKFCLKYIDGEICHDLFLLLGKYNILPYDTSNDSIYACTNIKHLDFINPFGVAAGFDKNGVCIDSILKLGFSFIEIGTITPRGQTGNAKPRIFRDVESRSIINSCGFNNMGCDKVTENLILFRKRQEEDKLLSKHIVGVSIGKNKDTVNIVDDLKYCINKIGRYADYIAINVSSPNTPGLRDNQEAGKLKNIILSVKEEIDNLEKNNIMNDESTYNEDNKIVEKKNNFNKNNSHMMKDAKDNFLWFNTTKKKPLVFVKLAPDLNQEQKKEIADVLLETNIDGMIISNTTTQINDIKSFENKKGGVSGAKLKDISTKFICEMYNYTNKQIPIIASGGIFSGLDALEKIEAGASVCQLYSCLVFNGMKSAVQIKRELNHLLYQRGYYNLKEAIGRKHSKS
# [15] = P. aeruginosa biofilm formation inhibitors, primary screen, strain PAO1, LB-PBS medium, absorbance 600 nm (AID 1176); also: test concentration not given here; conditions: P. aeruginosa PAO1 growth/biofilm, A600, 12 h; higher = more signal
# [16] = S. cerevisiae RM11-1a growth modifiers, primary screen, strain RM11-1a, OD600, basal, 24 h (AID 1177); conditions: OD600, 24 h, higher = more signal, called active from +8 up or from −8 down;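 also: cultures grown under basal conditions with no added stressor; test concentration not given here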
# [17] = E. coli acrAB mutant growth effects, primary screen, E. coli filamentation inducers, strain DRC39, OD650, 24 h (AID 1178); conditions: higher = more signal, called active from +8 up or from −8 down;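 also: growth measured as culture turbidity by optical density at 650 nm; test concentration not given here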
# [18] = E. coli acrAB mutant growth effects, primary screen, E. coli filamentation inducers, strain DRC39, OD650, 48 h (AID 1179);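 also: screen aims at cell division blockers that make cells filament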; conditions: E. coli DRC39 delta-acrAB growth, higher = more signal, called active from +8 up or from −8 down
# [19] = RPMI8226 myeloma cell viability, profiling panel, resazurin fluorescence, basal, 24 h, PK04 Diversity Set (AID 1180); conditions: higher = more signal;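 also: RPMI8826 multiple myeloma cell line at 5000 cells per well; test concentration not given here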
# [20] = target: E3 ubiquitin-protein ligase XIAP (Homo sapiens) (UniProt P98170); experiment: XIAP binders, primary screen, biophysical, small-molecule microarray, fluorescence 635 nm (AID 1181); conditions: small-molecule microarray binding, higher = more signal;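 also: score merges 667 nm emission and signal to noise over triplicate slides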
# E3 ubiquitin-protein ligase XIAP (Homo sapiens), sequence (P98170 whole entry, looked up): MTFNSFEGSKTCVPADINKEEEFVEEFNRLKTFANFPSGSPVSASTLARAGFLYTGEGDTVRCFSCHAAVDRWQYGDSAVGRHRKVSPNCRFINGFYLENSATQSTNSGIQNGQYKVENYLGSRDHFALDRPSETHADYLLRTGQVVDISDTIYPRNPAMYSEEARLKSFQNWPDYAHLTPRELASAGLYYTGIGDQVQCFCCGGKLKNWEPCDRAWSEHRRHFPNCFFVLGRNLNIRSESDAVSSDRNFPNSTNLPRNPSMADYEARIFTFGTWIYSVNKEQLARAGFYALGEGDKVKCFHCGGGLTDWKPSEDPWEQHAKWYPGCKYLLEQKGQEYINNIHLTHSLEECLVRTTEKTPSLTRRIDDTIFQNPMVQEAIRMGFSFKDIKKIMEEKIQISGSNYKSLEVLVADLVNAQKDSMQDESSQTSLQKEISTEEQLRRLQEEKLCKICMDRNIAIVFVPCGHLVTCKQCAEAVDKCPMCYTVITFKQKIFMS
SMILES,z-score [1],z-score [2],z-score [3],z-score [4],z-score [5],z-score [6],z-score [7],z-score [8],z-score [9],z-score [10],z-score [11],z-score [12],z-score [13],composite z-score [14],z-score [15],z-score [16],z-score [17],z-score [18],z-score [19],composite z-score [20]
Cc1ccc(S[C@]2(C(=O)NCCN3CCOCC3)CC(=O)N(Cc3cc(C(F)(F)F)cc(C(F)(F)F)c3)[C@@H]2c2ccc(CO)cc2I)cc1,0.356,0.712,-0.554,-2.1,-1.92,-0.168,-0.227 (inactive),-0.2,-1.57,0.36 (inactive),1.21,-5.83 (inactive),-2.06 (inactive),-0.483 (inactive),-0.407 (inactive),-2.09 (inactive),0.106 (inactive),1.09 (inactive),-2.33,-0.419
CC(=CC1CCCCC1)[C@@H](NC(=O)c1ccc(C(F)(F)F)cc1)c1ccc(-c2ccccc2)cc1,-0.165,-0.791,-0.839,-1.5,-2.06,-2.33,-1.09 (inactive),-0.515,-0.693,0.334 (inactive),0.0536,1.08 (inactive),-0.549 (inactive),-0.468 (inactive),1.31 (inactive),0.088 (inactive),-1.16 (inactive),-0.822 (inactive),-0.18,-0.115
CCCCC=C[C@@H](NC(=O)c1ccco1)c1ccccc1,-1.08,-0.872,0.264,-0.499,-1.16,0.989,0.0899 (inactive),0.112,-1.05,0.335 (inactive),1,1.42 (inactive),0.356 (inactive),0.559 (inactive),-0.126 (inactive),0.846 (inactive),0.358 (inactive),0.815 (inactive),0.223,-0.123
O=C/C=C/c1ccc(Cl)cc1,1.04,-0.0776,0.265,-3.17,0.45,1.32,-0.34 (inactive),-0.762,-1.25,-0.835 (inactive),-0.831,-18 (active),-0.832 (inactive),-1.96 (inactive),0.475 (inactive),-4.94 (inactive),0.3 (inactive),0.782 (inactive),-0.81,-0.134
COC(=O)c1ccc(C23CC2(C(NP(=O)(c2ccccc2)c2ccccc2)c2ccccc2)C3)cc1 (stereo not given),0.766,0.406,1.48,-2.06,-3.34,3.7,0.711 (inactive),-0.369,-1.45,-0.416 (inactive),-0.402,-1.17 (inactive),-0.941 (inactive),-1.13 (inactive),0.287 (inactive),-3.39 (inactive),-0.29 (inactive),-0.16 (inactive),-0.122,-0.126
O=c1cccc(C=Cc2ccccc2)o1,-0.523,-0.601,0.645,-0.571,-0.743,0.053,0.355 (inactive),0.629,-0.969,0.261 (inactive),0.266,-2.09 (inactive),0.835 (inactive),0.0681 (inactive),-0.212 (inactive),-0.0064 (inactive),-0.131 (inactive),0.761 (inactive),-0.0628,-0.248
C=CC[C@@]1(C(=O)O)N=C(c2ccc(OCCCO)cc2)O[C@@H]1c1ccccc1N=[N+]=[N-],0.179,-0.76,0.47,-0.756,-0.577,-1.95,-0.366 (inactive),-0.919,-0.947,-0.514 (inactive),0.0725,-0.769 (inactive),-0.702 (inactive),0.535 (inactive),0.976 (inactive),0.15 (inactive),0.236 (inactive),-0.154 (inactive),-0.0493,-0.0559
COCCOC(=O)N1C(=O)[C@@]2(c3cc(C#CCNC(N)=O)ccc31)[C@H](C(=O)N1CCN(c3ncccn3)CC1)[C@H]1C(=O)O[C@H](c3ccccc3)[C@H](c3ccccc3)N1[C@@H]2c1ccccc1OCCO,-0.246,1.24,-0.539,-0.648,-0.876,-1.43,1.29 (inactive),-1.09,-1.04,1.02 (inactive),0.841,2.3 (inactive),0.0815 (inactive),0.373 (inactive),0.669 (inactive),3.47 (inactive),0.559 (inactive),-0.438 (inactive),0.147,0.0611
[N-]=[N+]=NCc1ccccc1C[C@@]1(C(=O)N2CCOCC2)N=C(c2ccc(OCCCO)cc2)O[C@@H]1c1ccccc1CN=[N+]=[N-],0.052,-0.19,1.29,-0.757,-2.91,0.883,0.612 (inactive),-0.997,-1.15,-1.46 (inactive),-0.638,0.418 (inactive),-2.22 (inactive),-0.346 (inactive),2.03 (inactive),1.19 (inactive),0.296 (inactive),1.06 (inactive),-1.46,-0.138
